Source: PubChem BioAssay (NCI)
Values joined by “and” are separate entries in the source; they are usually repeats but may differ in a detail not shown here. Identical values can stand only once. Compounds without any hit were thinned out: in the full panel of roughly 79,000, 15% have a hit. Active and inactive are the calls of the source. Rule as the data show it: active = growth inhibition above about 70%; inactive = the rest.

experiment: NCI Yeast Anticancer Drug Screen. Data for the mlh1 rad18 strain (AID 175); conditions: S. cerevisiae mlh1 rad18 strain growth inhibition, stronger effect = higher value; at 50.0 µM unless noted
In short: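 In this whole-cell yeast screen, a strain with altered DNA damage repair is challenged with compound, and its growth is measured against matched vehicle-treated controls.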

Compound	growth inhibition
COc1ccc(/C=C2\N=C3N(Cc4ccccc4)C=C(N)N3C2=O)cc1	9.75% (inactive)
O=C1CC(c2ccccc2)n2c(nc3ccccc32)N1 (stereo not given)	-64.2% (inactive)
C#CC(C)(O)CCC(C)C (stereo not given)	-16.9% (inactive)
Clc1ccc(OCC(COc2ccccc2)Oc2nc(-c3ccccc3)nc(-c3ccccc3)n2)cc1 (stereo not given)	-17.1% (inactive)
c1ccc(C(=NN=C(c2ccccc2)c2ccccc2)c2ccccc2)cc1	6.25% (inactive)
CCCCCCN1COCC(COc2ccc(Cl)cc2)OC1 (stereo not given)	50.1% (inactive)
O=[N+]([O-])c1ccc(CS(=O)Cc2ccccc2)cc1 (stereo not given)	31.7% (inactive)
COc1ccc(NS(=O)c2ccccc2)cc1 (stereo not given)	7.65% (inactive)
Cc1ccccc1C(=O)NC(O)(C(F)(F)F)C(F)(F)F	5.05% (inactive)
CC(O)CCC(=O)c1nc2ccccc2s1 (stereo not given)	3.5% (inactive)
CCOC(=O)c1c[nH]n(-c2ccccc2)c1=O	12.6% (inactive)
Nc1c(Cl)ncnc1Nc1ccc(CCO)cc1	-8.75% (inactive)
CC(N)C(=O)NO (stereo not given)	-36% (inactive)
CC(=O)NS(=O)(=O)c1ccc(NC(=O)/C=C/C(=O)O)cc1	19.9% (inactive) and -18% (inactive)
Nc1nc(=O)[nH]c(=O)[nH]1	16.9% (inactive)
O=C1CCCCC(=O)Nc2ccccc2N1	-20.8% (inactive)
NCc1ccc(F)cc1	26.5% (inactive)
CC1(C)N=C(C(N)=O)c2ncn(Cc3ccccc3)c2N1	-6.9% (inactive)
C(=Nc1cccnc1)c1ccc(C=Nc2cccnc2)cc1	33% (inactive)
CC(=O)[C@@]1(O)CC[C@H]2[C@@H]3CC[C@@H]4C[C@H](O)CC[C@]4(C)[C@H]3[C@H](O)C[C@@]21C	-7.85% (inactive)

Compound	growth inhibition
COc1ccc(C2CC(=O)N(c3ncccn3)C(=O)C2)cc1	5.25% (inactive)
CC1(C)CC2(Nc3ccccc3N2)C2=C(O1)C(=O)OC2	-10.6% (inactive)
C[n+]1cccc(C#N)c1	-0.5% (inactive) and 10.1% (inactive)
CCCc1cc(Cl)ccc1OCC(=O)O	10.3% (inactive)
C1CSCCSS[C@@H]2CCCCC2SC1 (stereo not given in full)	-17.1% (inactive)
Cn1cc(C(=O)c2ccccc2)cc(C(=O)c2ccccc2)c1=O	-36.5% (inactive)
NC(=O)C1CC2(c3ccccn3)c3ccccc3C1c1ccccc12 (stereo not given)	-6.1% (inactive)
O=S(=O)(Cc1nc2ccccc2[nH]1)Cc1nc2ccccc2[nH]1	9.3% (inactive)
N#Cc1cccc2c1Nc1ccccc1S2	-19.9% (inactive)
CSc1nc(NC2OC(COC(C)=O)C(OC(C)=O)C(OC(C)=O)C2OC(C)=O)c(N=CC=Nc2c(NC3OC(COC(C)=O)C(OC(C)=O)C(OC(C)=O)C3OC(C)=O)nc(SC)[nH]c2=O)c(=O)[nH]1 (stereo not given)	5.75% (inactive)
NCCCc1nonc1C(=O)O	-13.3% (inactive)
C[N+]1(Cc2csc(-c3ccc(Cl)cc3)n2)CCOCC1	4.2% (inactive)
COC(=O)c1ccccc1CC1Cc2ccc3c(c2C1=O)CCCC3 (stereo not given)	3.3% (inactive)
O=C(O)C[N-]CC(=O)O.OO.[O]=[V]	3.55% (inactive)
N#Cc1nc(C2CC2)oc1N	1.65% (inactive)
c1ccc(OC2=NC3=S(S2)SC(Oc2ccccc2)=N3)cc1	-3.35% (inactive)
CC(=O)CC(=O)Nc1nc2ccccc2s1	15.2% (inactive)
CCOc1nc(=O)n(C2OC(CO)C(O)C2O)s1 (stereo not given)	2.5% (inactive)
CC1CCC(c2ccccc2)(c2ccccc2)C1=O (stereo not given)	-2.25% (inactive)
CCCOC(=O)c1ccc([N+](=O)[O-])cc1	-23.1% (inactive)
